The campaign covered roughly 48,000 compounds. About 13,000 (27%) showed an effect of 50% or more. Some of the results follow.
tested on: Wolbachia pipientis; test: Anti-Wolbachia Cell-Based Screen; assay type: functional; parameters: scale not given: in the data most compounds retested in dose-response had high values; conditions: 5 µM

Row | SMILES | Percent Effect [%]
1 | CC1c2ncc(CNC(=O)C3CC3)n2CCN1Cc1cnn(C)c1.O=C(O)C(F)(F)F.O=C(O)C(F)(F)F (stereo not given) | -12.81
2 | N#Cc1cccc(N2CCCC3(CN(C(=O)[C@H]4CCCO4)CCO3)C2)c1 (stereo not given in full) | -7.794
3 | Cc1ccc2cc(CN(C)Cc3ccccn3)c(=O)[nH]c2c1 | 3.618
4 | O=C(c1ccsc1)N1C[C@@H](CN2CCCC2)[C@@H](CO)C1 | 20.63
5 | CN(Cc1cccs1)C(=O)CN1CCCC(Cn2cncn2)C1 (stereo not given) | 104.7
6 | CCN(CC)C(=O)c1cc(C2(C)CCN(C(C)=O)CC2)nc(C)n1 | 112.9
7 | Cc1ccccc1-c1noc(CNc2ccc(F)cc2OCCO)n1 | 17.52
8 | COCCN1CCC(CNC(=O)C2(c3ccc(Br)cc3)CCCC2)C1 (stereo not given) | 150.6
9 | O=C(O)C1(Oc2cccc(F)c2)CCN(C2CCOCC2)CC1 | 114
10 | Cc1csc(N2CCCN(C(=O)c3nccnc3N)CC2)n1 | 0.5076
11 | O=C(Nc1cc(-c2ccncc2)no1)C1CC1 | -3.278
12 | O=C(c1n[nH]c2c1CCN(Cc1nccs1)C2)N1CCOCC1 | 14.04
13 | Cc1ncc2c(n1)C1(CCN(C(=O)C(C)C)CC1)OCC2.Cl | 141.2
14 | CC(C)Cc1cc(C(=O)N2CCC[C@H]2C(=O)N2CCOCC2)on1 | -13.85
15 | Clc1cccc(N2CCC(NCc3cc[nH]n3)C2)c1 (stereo not given) | -6.457
16 | O=C(C1CC1)N1C[C@H]2CCCN(S(=O)(=O)c3ccc4c(c3)CCC4)[C@H]2C1 | 109.7
17 | Cc1nccc(CC2COCCN(c3cnccn3)C2)n1 (stereo not given) | 114.6
18 | C[C@H]1CN(c2ccccn2)C[C@@]12CCN(c1cccnc1)C2=O.O=C(O)C(F)(F)F.O=C(O)C(F)(F)F | 96.67
19 | CCC(C(=O)NCc1nc(C)cc(C(F)(F)F)n1)n1cccn1 (stereo not given) | 86.37
20 | CCOc1ccc(Cl)cc1C(C(=O)O)N1CCOCC1 (stereo not given) | -18.5
21 | CCN(Cc1ccncc1)c1nc(C)nc2oc(C)nc12 | -65.89
22 | CC(=O)N1CCO[C@@H]2CN(C(=O)NCc3ccccc3)CC[C@@H]2C1 | 88.95
23 | CN(C)CC(=O)N1CC(c2nn(C)c3nccnc23)C1 | 96.82
24 | C/C(NC(=O)c1ccco1)=C1/C(=O)C[C@@H]2[C@H]1C2(C)C | 112.1
25 | Cc1noc(C2CCN(CC(=O)N3CCNC(=O)C3)CC2)n1 | -10.42

Row | SMILES | Percent Effect [%]
26 | Cn1c(=O)[nH]c2cc(C(=O)OCC(F)F)ccc21 | -3.927
27 | CCOc1ncccc1Cn1cc(-c2nccn2C)nn1 | -13.21
28 | CNC(=O)Cc1noc(Cc2ccc3c(c2)CCCC3)n1 | 11.56
29 | COc1ccccc1CN1CC[C@]2(C[C@H](OC)CO2)C1.O=C(O)C(F)(F)F | 9.484
30 | Cc1ccc(-c2nc(CN3CCN(S(=O)(=O)N(C)C)CC3)cs2)o1 | 2.093
31 | CC(=O)N(CCc1ccccc1)CC(=O)Nc1ccccc1C#N | -7.598
32 | c1coc(-c2nc(CNC3CCCNC3)no2)c1 (stereo not given) | 116.1
33 | Cc1cc(C)n(CC2CCCN2C(=O)c2ccc(C(N)=O)cn2)n1 (stereo not given) | -1.212
34 | Cn1cc(C(=O)N2C[C@H]3C[C@H](Oc4ccccc4)C[C@H]3C2)cn1 | 96.44
35 | Cc1nn(-c2ccccc2)nc1C(=O)N1CCCC1c1cnn(C)c1 (stereo not given) | 5.794
36 | CSc1ccc(NCc2csc(CS(C)(=O)=O)n2)cc1F | 19.87
37 | COCCCSc1ccc(NCc2scnc2C)cc1 | -22.23
38 | CCc1nnc(Nc2cccc(C3CCN(CCO)CC3)n2)s1 | -9.2
39 | COCC(=O)N(C)Cc1ccc(OCc2cccs2)cc1 | 1.693
40 | CN(C)C(=O)C1CN(Cc2cccs2)CCN(S(C)(=O)=O)C1 (stereo not given) | 110.5
41 | COCCn1ccc(NC(=O)Nc2ccncc2)n1 | 5.636
42 | COc1cccc(CNC(C)c2ccc(-n3ccnc3)cc2)c1O (stereo not given) | 3.228
43 | Cc1cc(CN(C)C(=O)c2ccc(Cl)c(S(C)(=O)=O)c2)no1 | -0.7928
44 | Cc1ccccc1CN1CCC(CNC(=O)Cn2cncn2)CC1 | 9.92
45 | Cc1nnc(NCC2(c3ccccc3)CCOCC2)c(C#N)c1C | -16.92
46 | CN(Cc1ccc(F)cc1)C(=O)NCC1(N2CCOCC2)CCSC1 (stereo not given) | -20.26
47 | O=C(CN1C=Nc2ccccc2S1(=O)=O)NC1CCCCC1 | -27.98
48 | Cc1ccc(NC2CCN(C(=O)c3sccc3C3CC3)CC2)nn1 | 97.28
49 | COc1ccccc1CN1CCCC(Cc2nccnc2N)C1 (stereo not given) | 104.1
50 | Fc1ccc(CN2CCCCC2Cn2cncn2)c2ncccc12 (stereo not given) | 6.637
